Chronic BCR inh: qHTS Assay to Find Inhibitors of Chronic Active B-Cell Receptor Signaling | ABC-DLBCL IkBa-CBG/CBR reporter, luminescence ratio, 4 h | Potency, µM (highest dose often 46.1 µM), without a hit: at the top dose activity change, negative = inhibition, usual class: inhibitors | hit rate 0.05% among 340,000 | AID 493014, 2011; active = well fitted inhibition curve with a large enough effect in the signal ratio, with a control signal flat, not every such curve was filed as active; inconclusive = small, poorly fitted or top-dose-only effect, or effect the other way, or a change in a side signal; the % refers to the signal ratio;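 also: potency is read from the fitted curve at half-maximal effect; plate controls were basal doxycycline-induced cells for no effect and cells given 10 µM MG132 for full effect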
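TMD8 ABC-DLBCL cells carrying doxycycline-inducible green luciferase fused to IkappaBalpha plus unfused red luciferase were exposed to compounds (up to 46 uM) for 4 hrs at 37C. Activity came from the overlap-corrected green/red luminescence ratio.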
D1 agonist: Allosteric Agonists of the Human D1 Dopamine Receptor: qHTS; D(1A) dopamine receptor (Homo sapiens), P21728; HEK293 T-REx D1 cells, calcium flux, agonist mode; activation, % at 2 µM; hit rate 1% among 360,000; AID 504660, 2011; in the data active = activation above about 30%; also: 0% is about no effect
Target sequence (P21728 whole entry, looked up): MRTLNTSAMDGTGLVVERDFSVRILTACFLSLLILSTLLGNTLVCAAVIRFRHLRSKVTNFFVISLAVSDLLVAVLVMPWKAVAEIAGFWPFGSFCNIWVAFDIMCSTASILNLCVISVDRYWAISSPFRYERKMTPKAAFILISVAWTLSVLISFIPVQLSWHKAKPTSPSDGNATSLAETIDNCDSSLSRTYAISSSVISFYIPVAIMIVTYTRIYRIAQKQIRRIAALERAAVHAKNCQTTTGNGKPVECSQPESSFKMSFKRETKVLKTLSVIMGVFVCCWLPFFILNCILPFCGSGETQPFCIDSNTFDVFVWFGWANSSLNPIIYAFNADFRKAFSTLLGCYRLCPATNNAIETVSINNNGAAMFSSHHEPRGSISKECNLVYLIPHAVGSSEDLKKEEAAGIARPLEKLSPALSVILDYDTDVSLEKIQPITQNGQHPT
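Tetracycline-induced HEK293 TREx D1 cells, force-coupled to calcium signalling, were dye-loaded with a no-wash calcium kit. Compound was pin-added after a 10 s baseline. Fluorescence was read kinetically at 1 cycle/s for 180 s, with calcium rises flagged as agonism.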
D1 potentiator: Potentiators of Human D1 Dopamine Receptor: qHTS; potentiation, % at 10 µM; hit rate 0.036% among 360,000; HEK293 TREx D1 cells, calcium flux, dopamine EC20 potentiation; AID 504651, 2011; in the data active = potentiation above about 30%; also: 0% is about no effect
DRD3 antagonist: qHTS of D3 Dopamine Receptor Antagonist: qHTS; hit rate 2.5% among 360,000; D(3) dopamine receptor (Homo sapiens), P35462; AID 652054, 2013; D3R cells, DiscoveRx beta-arrestin luminescence, antagonist mode; hits give low values; max response, negative = inhibition, %; in the data active = max response below about -50%; inconclusive = no clear call, values can overlap the other calls; also: % is scaled to controls: 0 for no effect and ±100 for the full control effect
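Cells plated overnight at 1500 cells/well, then exposed to library compounds with dopamine controls for 90 minutes at 37 degrees C. DiscoveRx reagent added for 30–60 minutes at room temperature; luminescence read, quantitative HTS format.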
D3 ag: qHTS of D3 Dopamine Receptor Agonist: qHTS; D(3) dopamine receptor (Homo sapiens), P35462; D3R DiscoveRx beta-arrestin cells, luminescence, 90 min; max activation, %; hit rate 0.58% among 410,000; in the data active = max activation above about 30%; also: 0% is about no effect
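Agonist-mode cell screen: cells plated at 1500/well and incubated overnight at 37 °C, then exposed to library compounds for 90 min at 37 °C. Detection reagent was added for 30–60 min at room temperature, and luminescence was read.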
D1 antag: Antagonist of Human D 1 Dopamine Receptor: qHTS; D(1A) dopamine receptor (Homo sapiens), P21728; HEK293 TREx D1 cells, calcium flux, dopamine EC80; hits give low values; activity change, negative = inhibition, % at 10 µM; hit rate 3.2% among 360,000; AID 504652, 2011; in the data active = activity change below about -30%; also: % is scaled to controls: 0 for no effect and ±100 for the full control effect
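Compound effects on dopamine-evoked calcium signalling were measured in tetracycline-induced HEK293 Trex D1 cells. Dopamine at EC80 followed a 180 s compound pre-read, and fluorescence was tracked kinetically for 180 s more.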
Starred values were filed as active, the others as inactive; ? = inconclusive; . = not tested or not shown. Rows were chosen to be rich in hits. Some 6% of all compounds tested hit in one or more screens of this group.

SMILES	Chronic BCR inh	D1 agonist	D1 potentiator	DRD3 antagonist	D3 ag	D1 antag
CCc1ccc(NC(=O)N2CCC(c3ccccc3)C2)cc1 (stereo unspecified)	12.8%	0.1	-4.5	0.2	-2.5	-7.5
CC(C)c1cc(Cn2c3ccccc3c(=O)n2C(C)Cn2cc(C3=CCCCC3)nn2)on1 (stereo unspecified)	.	.	.	16.5	-4.0	.
O=C(NCCc1ccc(Cl)cc1)C(=O)NCC(c1cccs1)S(=O)(=O)c1ccccc1 (stereo unspecified)	.	3.7	-1.9	.	-9.1	22.0
COc1ccc(OCC(=O)Nc2cc(-c3ccccc3F)nn2-c2ccccc2)cc1	.	5.5	-1.6	.	-1.8	-3.1
COc1ccc(OC)c(NC(=O)c2cn(CC(C)C)c(=O)c3cc(OC)c(OC)cc23)c1	.	-1.2	0.3	.	0.5	-27.0
Cc1ccc(NC(=O)CCCc2ccccc2)c([N+](=O)[O-])c1	?	1.6	-0.5	0.1	-4.7	-47.8*
Cc1ccc(-n2ncc3c(Nc4ccc5c(c4)OCCO5)ncnc32)cc1C	8.2%	-0.2	-1.7	.	48.1*	-13.4
CCOC(=O)N1CCN(S(=O)(=O)c2ccc(Br)s2)CC1	7.5%	2.8	-2.0	0.0	2.4	-4.9
COc1cc(/C=C(\C#N)c2[nH]nc(N)c2C#N)cc(OC)c1O	-22.0%	36.2*	2.6	-25.4	-1.9	5.4
CCNCc1cc(OCC)c(OCC(=O)NCCc2ccccc2)cc1Cl	?	32.8*	-8.0	6.9	-10.0	-39.9*
CCCCCCCCCCOC(=O)Cn1c(COc2ccc(Cl)cc2)[n+](C)c2ccccc21	-11.9%	136.7*	-11.6	15.8	0.6	-41.8*
COc1cccc(Oc2nnnn2-c2ccccc2)c1	1.1%	0.8	0.1	13.6	1.1	1.5
Cn1cc(-c2cc3n(n2)CCC(=O)N3CCCC(=O)NCc2ccccc2Cl)c2ccccc21	.	1.4	1.6	.	-13.8	-47.9*
CCOC(=O)C1CCCN(C(=O)c2ccc3c(c2)N(Cc2ccccc2F)C(=O)c2ccccc2S3=O)C1 (stereo unspecified)	.	2.1	0.5	.	9.0	-35.7*
CN(C)C(=O)/C(=C/c1ccc(-c2cccc([N+](=O)[O-])c2)o1)NC(=O)c1ccccc1	-5.3%	4.8	-2.5	0.6	17.6	-56.0*
COc1ccc2c(c1)c(=O)c(S(=O)(=O)c1ccccc1)cn2CC(=O)Nc1ccc(C)c(Cl)c1	.	5.2	-1.5	.	-4.8	-0.2
COc1ccc(Cl)cc1NC(=O)NC(C)c1ccncc1 (stereo unspecified)	0.6%	1.7	-2.0	?	-23.6	3.6
COC(=O)N1C(=O)[C@](c2ccsc2)(C(C)C)N1C(=O)OC	?	1.8	-8.3	?	-22.8	-67.2*
COc1ccc(-c2[nH][nH]c(=O)c2NC(=O)c2ccc(C)cc2)cc1	.	.	.	-84.5*	-10.6	.
COc1ccccc1-c1nnc(SCC(=O)c2ccc(F)cc2)n1-c1ccccc1	.	3.0	-1.5	.	7.1	-2.3
O=C(CSc1nc2ccccc2nc1Cc1ccccc1F)Nc1cccc(C(F)(F)F)c1	.	1.6	0.6	.	10.0	-15.0
Cc1ccccc1NC(=O)CSc1ccc(-c2ccco2)nn1	-12.5%	4.3	-8.8	-4.5	-2.6	-70.7*
CCC(Sc1nnc(-c2ccc(OC)c(OC)c2)c(-c2ccc(OC)c(OC)c2)n1)C(=O)NC1CCCC1 (stereo unspecified)	-17.1%	-0.4	-1.6	.	-10.2	5.5
CCc1nnc(NC(=O)c2nc(S(=O)(=O)Cc3ccccc3)ncc2Cl)s1	?	1.7	4.1	0.0	-8.8	3.0
COc1ccc(CNC(=O)CN2C(=O)c3ccc([N+](=O)[O-])cc3C2=O)cc1	-2.1%	1.1	-6.1	-3.0	31.5*	41.4
